# ± gives the standard deviation of the averaged measurements. The full ranking holds about 25,000 sequences; the median of “ln(normalized median fluorescence intensity)” is about 8.9, and the highest 2% start at about 10. For the sample, the highest values were picked, then their nearest neighbours and some sequences at random.
# Test system: PfAP2-LT AP2 domain (GST-tagged)
# Experiment: gcPBM binding intensity (ln(normalized median fluorescence intensity)); higher = stronger DNA binding
# Procedure, shortened: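 After 1 h on an Agilent 4 × 180k array of primer-extended double-stranded 36-bp intergenic genomic probes and negative controls, bound GST-tagged P. falciparum DNA-binding domains were detected with Alexa488 anti-GST antibody and scanned at 488 nm. The domains had been expressed in E. coli, and binding took place in 1× PBS with 1% milk, 0.2 mg/ml BSA, 0.5% salmon testes DNA and 0.03% Triton X-100. Binding intensity is the highest Masliner-normalised natural-log median intensity across replicate spots of either probe orientation.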
row,Sequence,gcPBM binding intensity (ln)
1,CACAAAAAAAATTATACACACACACCCATATATATA [CACACA_site8255],9.82 ± 0.11
2,AATATACAAATTACAAGTACAAATCAATATTATATG [XGTACX_site7521],8.9 ± 0.42
3,GTTATAGAAGCATTCACACACACACCCACATACACA [CACACA_site1465],10.1 ± 0.11
4,TTTACATTTCAGTAGACACACAAAAAATAATACTAA [CACACA_site512],8.76 ± 0.43
5,AATACACACCTGTGGGTGCTTATAATAAGCCACAAA,8.95 ± 0.45
6,AAACTTGTAAGAAACACACACACACGCATATAAATA [CACACA_site6518],9.98 ± 0.099
7,TATGTAACCTGTTTTACACACCCCCACCCCCCTCTT [CACACA_site319],10.09 ± 0.05
8,AAAAAAAAAAAAAAAACACACATATATGTATATATA [CACACA_site3276],8.92 ± 0.35
9,AAACAAAATGGTAACACACACATATATATATATATA [CACACA_site1939],10.09 ± 0.021
10,TACAAAAATGTAGTCACACATATGTATACTTTTATG [CACACA_site5607],8.85 ± 0.42
11,AAAAAAAAAAAATACACACAAACACAAATTAAATAA [CACACA_site3809],9.32 ± 0.32
12,ACGTTACATACATATACACACACATATATATATATA [CACACA_site8203],9.93 ± 0.16
13,AAAAATAACATATAAACACACATATAGATTTATATA [CACACA_site7738],8.94 ± 0.37
14,TAGAATATCCCCTACACACCCAAATAATTTACAAAT [CACACA_site4825],9.3 ± 0.35
15,TATATTATAAATTAATGTACGTAATTTTTTTTTTTT [XGTACX_site2500],8.38 ± 0.48
16,TTATGATCATTTATATGTACACATAATTTTTGTGCT [XGTACX_site5568],9.03 ± 0.44
17,GTTCATAAATTAAACACACACACACGGCTGGATACC [CACACA_site7545],9.79 ± 0.26
18,AAATAGGGAATTTATGCACACAGTTAAGGGGGAAAA [CACACA_site2071],9.28 ± 0.26
19,AATAATATCTGAAAATGTACATTTTATTATAAACAT [XGTACX_site8441],8.86 ± 0.45

row,Sequence,gcPBM binding intensity (ln)
1,AACATTATAAGACACACACACACATATATAAATATA [CACACA_site6622],10.2 ± 0.38
2,TAAATAAGGAAGGAAACACACATTAAAAAATAAATA [CACACA_site618],8.84 ± 0.59
3,TATATCTTAATATACACACACACATATATATATATA [CACACA_site4968],9.71 ± 0.014
4,ATTATTTTATATACATGTACATATTATATATAAAAG [XGTACX_site2735],8.51 ± 0.42
5,AAAGATAAAAAAAGTACACACACACCGATATATATA [CACACA_site9006],10 ± 0.14
6,TACCATATTTCTTCAAGTACGCATTATGTTAAAAAG [XGTACX_site345],8.51 ± 0.38
7,TATATATATATATATATACACACTATATAATTCAAA [CACACA_site1023],9.67 ± 0.042
8,AAAACAAAAGAATTCACACATATATATATATATATA [CACACA_site4777],10.1 ± 0.16
9,TATAATCATATATACACACACATATATATATATATA [CACACA_site2168],9.805 ± 0.05
10,TTCAACGTTTTGGAATGTACAGAAAGGTATCCATCA [XGTACX_site179],8.62 ± 0.42
11,CATATATACGCATACACACACACACCCACACCCACA [CACACA_site1725],10.16 ± 0.05
12,TTTACATTAAATCACGCACACAAAAAAAAAAAAAAA [CACACA_site2418],8.94 ± 0.37
13,TATATATAATATTTTTCACACACCATTTCCTTAAAC [CACACA_site1341],9.04 ± 0.29
14,ATACAACATATATATACACACATATAATAATAATAA [CACACA_site3367],9.26 ± 0.38
15,ATATATATATTTTTATGAGGCATAAGTAATATTTTT [TGCATGCA_negctrl_site317],8.53 ± 0.4
16,ATTTGGCATAGACACACACACACACGCACGCACATA [CACACA_site6424],10.3 ± 0.28
17,GTAAAAAAAGAGCACACACACAAAAACACCCACAAA [CACACA_site1292],10.3 ± 0.23
18,ATGTACCTATTTCATACACACACACCCACAAACAAA [CACACA_site8232],9.66 ± 0.16
19,AAAAAAACATAAAATACACACAACCTTAAGAATGTA [CACACA_site3293],9.12 ± 0.38

row,Sequence,gcPBM binding intensity (ln)
1,AAAGGATATGGACACACACACACATATATATATATA [CACACA_site8686],10.5 ± 0.15
2,AAAAAAAAAAAAAACACACACACACGCATAAATATA [CACACA_site6217],9.95 ± 0.28
3,AACCACATACATATAACACACATATACAATATATAT [CACACA_site8607],9.29 ± 0.39
4,GCACGAAACAATGTATATATATATATATATATATAT [GTGCAC_negctrl_site412],10.32 ± 0.078
5,ATTATTTTTTTTGAAGTGCAATATTATTTTTAATCA,8.46 ± 0.45
6,TATATATATATATTTACACACATTCATATAAATTCA [CACACA_site3532],9.04 ± 0.28
7,TAAAAAAAAACATGATGTACATAAAATTTTTTACTT [XGTACX_site7056],8.59 ± 0.47
8,TCAAATATATAGAATACACACATGGATATAAGAAAT [CACACA_site4065],9.2 ± 0.4
9,GTGTAATGCTTATCGGTGCATATATATATATATATA,10.13 ± 0.021
10,AAAGAAAAAAAAAACACACACACACGCATTCAATAT [CACACA_site6169],10.1 ± 0.13
11,CACAAGAAAGTTCACACACACACATATATATATATA [CACACA_site6009],9.93 ± 0.62
12,TATAAAATTACATTTTGTCATTTATTTTTTCCCACT [TGCATGCA_negctrl_site110],8.54 ± 0.63
13,AAGTAAAATAAGTATACACACATAAATATGTAAATA [CACACA_site6467],9.29 ± 0.4
14,TTTATATAAATCAAATGTACATATTCCAAATATATA [XGTACX_site8515],8.45 ± 0.34
15,AGCACAAGCACAAGCACACATTTATATATAAATACA [CACACA_site4642],9.1 ± 0.47
16,TAAACACCCATATAAACACACATATAAACACCCATA [CACACA_site5382],9.4 ± 0.21
17,AACAAATACGAACACACACACACACTAAAAAAAAAA [CACACA_site6386],10.3 ± 0.2
18,CATATTATATTTTCATGTACACATAACATATTTATA [XGTACX_site4787],8.76 ± 0.42
19,AAATAACAAATTTTTAAAATGTATATATATATATAT [TGCATGCA_negctrl_site219],9.51 ± 0.12
